Results published in PubChem BioAssay (NCI).
The panel holds about 83,000 compounds, 20% with a hit somewhere; the sample as a whole holds those more often.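 Note: values are percent growth. 100 is the growth of untreated cells, values between 100 and 0 indicate rising inhibition; between -100 and 0 indicates cell death.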 A number with no mark means an inactive call. Active and inactive are the calls of the source. The calls were made as follows: active = growth percent below 10; inactive = the rest.

Tests used:
Assay in all cases: NCI-60 one-dose screen, 48 h (100 = growth as untreated, 0 = no growth, -100 = all killed)
SR leukemia = conditions: 10 µM unless noted
RPMI-8226 leukemia = conditions: 10 µM
OVCAR-8 ovarian = conditions: 10 µM unless noted
OVCAR-5 ovarian = conditions: 10 µM unless noted
OVCAR-4 ovarian = conditions: 10 µM unless noted
SK-OV-3 ovarian = conditions: 10 µM
IGROV1 ovarian = conditions: 10 µM unless noted
OVCAR-3 ovarian = conditions: 10 µM unless noted
HS 578T breast = conditions: 10 µM unless noted
T-47D breast = conditions: 10 µM
BT-549 breast = conditions: 10 µM unless noted
MDA-MB-435 melanoma = conditions: 10 µM unless noted
SW-620 colon = conditions: 10 µM unless noted
MCF7 breast = conditions: 10 µM unless noted
HCT-116 colon = conditions: 10 µM unless noted
KM12 colon = conditions: 10 µM unless noted
NCI/ADR-RES ovarian = conditions: 10 µM unless noted
HCC-2998 colon = conditions: 10 µM unless noted

SMILES | growth (SR leukemia) | growth (RPMI-8226 leukemia) | growth (OVCAR-8 ovarian) | growth (OVCAR-5 ovarian) | growth (OVCAR-4 ovarian) | growth (SK-OV-3 ovarian) | growth (IGROV1 ovarian) | growth (OVCAR-3 ovarian) | growth (HS 578T breast) | growth (T-47D breast) | growth (BT-549 breast) | growth (MDA-MB-435 melanoma) | growth (SW-620 colon) | growth (MCF7 breast) | growth (HCT-116 colon) | growth (KM12 colon) | growth (NCI/ADR-RES ovarian) | growth (HCC-2998 colon)
COCCOC1=C(Cl)C(=O)c2ccccc2C1=O | 0.0172% (active) | 6.59% (active) | 13.2% | 31.6% | -21.6% (active) | 87.5% | 21% | -13.3% (active) | 4.85% (active) | -49% (active) | -23% (active) | 4.68% (active) | -3.69% (active) | 15.4% | -13.5% (active) | -41.7% (active) | – | –
CCOc1ccc(-c2cnnn2-c2nonc2-n2cccc2)cc1 | 1.35% (active) | 12.5% | 25.9% | 41.1% | 39.6% | -1.75% (active) | 36.5% | -37.1% (active) | – | 49% | 41.1% | -31.2% (active) | 21.7% | 21.9% | 6.67% (active) | 8.62% (active) | -5.39% (active) | 0.666% (active)
O=C(c1ccc2ncc(-c3nc(NC4CC4)ncc3F)n2c1)N1CCOCC1 | 3.87% (active) | 25.7% | 18.5% | 9.93% (active) | 63.2% | – | 8.94% (active) | -22.2% (active) | 4.89% (active) | 32.2% | 52.4% | 32% | 10.2% | 5.99% (active) | 0.221% (active) | 2.99% (active) | 48.2% | 71.3%
Cn1c2c(cc(S(=O)(=O)c3ccccc3)c1=O)CCc1c-2cnn1-c1ccccc1Cl | 80.2% | 91.7% | 88.6% | 96.5% | 101% | 88.7% | 107% | 110% | 117% | 68% | 101% | 100% | – | 96.2% | 109% | 112% | – | 118%
O=C1N/C(=C\c2ccccc2)c2ncccc21 | 76.4% | 106% | 110% | 118% | 95.5% | 89.9% | 92.3% | 99.2% | 120% | 79.5% | – | 109% | 113% | 80% | 101% | 97.2% | – | 109%
Cc1c(NCC(=O)Nc2nc3ccccc3[nH]2)c(=O)n(-c2ccccc2)n1C | 92.4% | 96.7% | 99.9% | 92.5% | 88.3% | 106% | 102% | 109% | 101% | 97.8% | 110% | 103% | – | 89.4% | 101% | 112% | – | 114%
Cc1ccc(N(CSc2ccc(Cl)cc2)CSc2ccc(Cl)cc2)cc1 | 11.2% | 6.09% (active) | 66.9% | 79.1% | 85.2% | – | -10.3% (active) | 48.3% | 45% | – | 19.1% | 40.8% | 31.4% | 65.6% | 38.9% | – | 31.5% | 88.1%
Oc1ccccc1/C=N/Nc1nc2ccccc2s1 | 43.7% | 35.8% | 57.3% | 91.8% | 19.9% | 57.5% | – | 13.8% | 65.2% | 37.8% | 51.4% | 56.9% | 50.1% | 20.2% | 41.2% | 22.1% | 51.6% | –
CN1CCN(C)c2cncc(Br)c2C1=O | 84.1% | 93.8% | 102% | 104% | 115% | 101% | 108% | 109% | – | 101% | – | -81.7% (active) | – | 105% | – | 105% | 98.3% | 98%
NC(=O)c1cc(I)ccc1NC(=O)COc1ccc(Cl)cc1Cl | 40.9% | 96.3% | 102% | 103% | 114% | 90.5% | 89.3% | 103% | 106% | – | 77.6% | 14.9% | 79.6% | 72.2% | 90.7% | 67.8% | – | 95.3%
COc1ccc2nc(-n3nc(C)cc3C)c(-n3nc(C)cc3C)nc2c1 | 95% | 102% | 126% | 103% | 111% | 113% | 113% | 126% | – | 105% | 104% | 102% | 107% | 109% | 96% | 116% | 100% | 89.8%
Nc1cc2[nH]c(=O)c3ccccc3c2cc1Br | 61.9% | 76.9% | 77.6% | 60.6% | 59.2% | 87.9% | 59.6% | 72.1% | 67% | 20.6% | – | 95.3% | 82.9% | 24.5% | 77% | 78.9% | – | 69.5%
Oc1cccc(Nc2nc(-c3ccccn3)cs2)c1 | 87.8% | 81.9% | 106% | 110% | 101% | 95.2% | 100% | 119% | – | 87.3% | 95.1% | 105% | – | 84.1% | 97.1% | 103% | 94.6% | –
CCCCc1ccc(NC(=O)C(F)(F)F)cc1 | 86.4% | 91.4% | 95.1% | 99.6% | 114% | 109% | 113% | 106% | – | 87.1% | 87.7% | 102% | 101% | 108% | 106% | – | 103% | 106%
CCCN1CCN(c2ccc3nc(-c4ccc5nc(-c6ccc(C(F)(F)F)cc6)[nH]c5c4)[nH]c3c2)CC1 | -35.5% (active) | -29.9% (active) | -38% (active) | -25% (active) | -82.5% (active) | – | -83.5% (active) | -96.9% (active) | 4.6% (active) | 48% | 73.5% | -89% (active) | -82.6% (active) | -77% (active) | -83.3% (active) | -86.4% (active) | 74% | -89.8% (active)
COc1ccc(C2SC(C)C(=O)N2CCc2cccs2)cc1OC (stereo not drawn) | 63.8% | 68.8% | 85.1% | 104% | 62.8% | 102% | 79.6% | 95.3% | 95.4% | 52.9% | 76% | 98.3% | 102% | 86.3% | 78.4% | 96.3% | – | 84%
Cc1cccc2c(=O)c3c(sc12)c(NCCCN)nc1ccccc13 | -5.48% (active) | -29.9% (active) | 27.3% | 51.7% | 47.4% | – | -24.1% (active) | 39.4% | 24.6% | 43.9% | 65.9% | -75.4% (active) | -72% (active) | -78.9% (active) | -92% (active) | – | 24% | -30.9% (active)
O=C(NCc1ccc(F)cc1)C1CN(c2ccc(Cl)cc2)N(c2ccc(Cl)cc2)C1=O (stereo not drawn) | 24.3% | 72.8% | 80% | 85.6% | 66.6% | – | 77.4% | 9.08% (active) | 52.6% | 49.9% | 61.2% | -21.8% (active) | – | 29.6% | 48.8% | 33.2% | 52.9% | 84.6%
C=C[C@H]1C[C@@H]2C[C@@H]3[C@H]4C/C=C\C(=O)NCCCC5NC(=O)C(=C(O)/C=C/[C@@H]4CC(=O)[C@H]3[C@@H]2[C@H]1C)C5=O (stereo partly drawn) | -55.9% (active) | -54.5% (active) | -84.7% (active) | -92.7% (active) | -78.1% (active) | -100% (active) | -62.8% (active) | -95.3% (active) | – | -53.5% (active) | – | -19.2% (active) | -58.2% (active) | – | – | -17.4% (active) | -73.4% (active) | -30% (active)
